Test results as given in PubChem BioAssay (NCATS).
Inconclusive results are not listed. Calls of active or inactive are those of the source. Calls come from the whole dose curve; as a rule, active = well fitted inhibition curve with a large enough effect; inconclusive = small, poorly fitted or top-dose-only effect; inactive = flat fitted curve, though single readings scatter.

molecular target: Calcium and integrin-binding protein 1 (Homo sapiens) (UniProt Q99828); assay: Primary qHTS for Identification of Calcium Integrin Binding Protein 1 (CIB1) Competitor (AID 1508620); details: CIB1-GST / FITC-alphaIIb peptide fluorescence polarization; series mostly up to 57.7 µM; note: top concentration of the series differs between compounds
Sequence (Q99828 whole entry, looked up): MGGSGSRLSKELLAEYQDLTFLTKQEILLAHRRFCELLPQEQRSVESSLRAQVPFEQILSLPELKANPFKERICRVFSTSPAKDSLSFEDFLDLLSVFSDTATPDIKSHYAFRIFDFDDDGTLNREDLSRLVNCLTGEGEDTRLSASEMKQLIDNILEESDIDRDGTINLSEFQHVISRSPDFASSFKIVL
Method in brief: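 Fluorescence polarization competition: GST-tagged CIB1 (1 uM final) preincubated with compound 15 min at room temperature, then FITC-labelled alphaIIb peptide (100 nM final) added. After 15 min at room temperature, polarization read at Ex 480/Em 540.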

| Structure (SMILES) | outcome |
| --- | --- |
| O=C(C=Cc1cccnc1)NCCCCC1CCN(C(=O)c2ccccc2)CC1 | inactive |
| CC=CC1=C(C(=O)O)N2C(=O)[C@H](NC(=O)[C@H](N)c3ccc(O)cc3)[C@@H]2SC1 | inactive |
| C1=CCOCc2cc(ccc2OCCN2CCCC2)Nc2nccc(n2)-c2cccc(c2)OCC1 | inactive |
| CC(C)[C@H](C(=O)Nc1ccc(C(=O)NO)cc1)c1ccccc1 | inactive |
| CCCCc1nc2cc(C=CC(=O)NO)ccc2n1CCN(CC)CC | inactive |
| O=C(O)c1ccc2cc(-c3ccc(O)c(C45CC6CC(CC(C6)C4)C5)c3)ccc2c1 | inactive |
| Cc1[nH]c2ccccc2c1CCNCc1ccc(C=CC(=O)NO)cc1 | inactive |
| CC1=C(CO)C(=O)O[C@@H]([C@@H](C)[C@H]2CC[C@H]3[C@@H]4C[C@H]5O[C@]56[C@@H](O)C=CC(=O)[C@]6(C)[C@@H]4CC[C@]23C)C1 | inactive |
| Cc1cc(C(=O)N2CCN(c3cccc(Cl)c3)CC2)n(-c2ccccc2)n1 | inactive |
| Nc1ccn([C@@H]2O[C@H](CO)[C@H](O)C2(F)F)c(=O)n1 | inactive |
| CC(C)(C)NC(=O)[C@H]1CN(Cc2cccnc2)CCN1C[C@@H](O)C[C@@H](Cc1ccccc1)C(=O)N[C@H]1c2ccccc2C[C@H]1O | inactive |
| CCC1=C[C@@H]2CN(C1)Cc1c([nH]c3ccccc13)[C@@](C(=O)OC)(c1cc3c(cc1OC)N(C)[C@@H]1[C@@](O)(C(=O)OC)[C@H](OC(C)=O)[C@]4(CC)C=CCN5CC[C@]31[C@@H]54)C2 | inactive |
| CC[C@H]1CN2CCc3cc(OC)c(OC)cc3[C@H]2C[C@@H]1C[C@@H]1NCCc2cc(OC)c(OC)cc21 | inactive |
